# The source made the active and inactive calls.
# What was measured:
# Albumin (Bos taurus) = Albumin (Bos taurus) (UniProt P02769); assay: compounds binding labelled BSA control protein – biochemical, small-molecule microarray, Alexa647 label, 635/667 nm fluorescence, artefact control for SMM control protein annotation, profiling panel (AID 1118); conditions: BSA-A647 binding, fluorescence 635 nm, higher = more signal;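 note: score merges 667 nm emission intensity and signal-to-noise per printed compound spot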
# [1] = probe aXIP binding to arrayed compounds – biochemical, NeuroSMM set, 635/667 nm fluorescence, primary screen (AID 1119); conditions: small-molecule microarray, higher = more signal, called active from +8 up or from −8 down;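 note: probe is the protein aXip251-270 applied at 1 µg/mL to compound-printed slides; binding of probe to printed compounds measured as 667 nm fluorescence plus signal to noise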
# [2] = probe aNOTCH3 binding on compound microarray – biochemical, small-molecule microarray, 635/667 nm fluorescence, primary screen (AID 1120); conditions: higher = more signal;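 note: probe is a biotin-tagged antibody raised against NOTCH3 rather than NOTCH3 protein; score merges spot fluorescence near 667 nm with spot signal to noise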
# [3] = probe aNOTCH2 binding on compound microarray – biochemical, small-molecule microarray, 635/667 nm fluorescence, primary screen (AID 1121); conditions: higher = more signal;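 note: score merges feature fluorescence read at 667 nm with its signal to noise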
# [4] = molecular target: Carbonic anhydrase 2 (Homo sapiens) (UniProt P00918); assay: compounds binding carbonic anhydrase 2 – biochemical, small-molecule microarray, Alexa647-labelled CAII, profiling panel (AID 1122); conditions: CAII-A647 binding fluorescence, higher = more signal
# [5] = COS7 lysate on small-molecule microarray, probe aHis, 635 nm (AID 1123); conditions: COS7 cell lysate, fluorescence, higher = more signal;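 note: z-score combines 667nm fluorescence intensity with signal-to-noise per printed compound spot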
# [6] = probe aLAP1 signal on lysate-treated microarray – cell lysate, small-molecule microarray, COS7 lysate, primary screen (AID 1124); conditions: probe aLAP1, fluorescence, higher = more signal;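 note: lysate comes from COS7 cells expressing LAP1 and is applied at 0.3 µg/mL; score merges spot fluorescence near 667 nm with signal-to-noise over triplicate slides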
# Sam68 (KHDRBS1) = assay: compounds binding KHDRBS1 protein – biochemical, small-molecule microarray, 635 nm fluorescence, primary screen (AID 1125); conditions: higher = more signal;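 note: score merges 667 nm channel intensity with signal to noise over triplicate slides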
# [7] = tested on: Chordin-like protein 2 (CHRDL2); assay: compounds binding chordin-like 2 – biochemical, small-molecule microarray, 635 nm fluorescence, primary screen (AID 1126); conditions: fluorescence 635 nm, higher = more signal;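 note: printed compound slides probed with Chrdl2 protein at 4 µg/mL for 1 h at 4 C; score merges 667 nm emission intensity with signal to noise over three replicate slides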
# [8] = molecular target: Concanavalin-A (Canavalia ensiformis) (UniProt P02866); assay: compounds binding concanavalin A lectin – biochemical, small-molecule microarray, Alexa647 label, 635 nm, artefact control for SMM control protein annotation, primary screen (AID 1127); conditions: ConA-A647 binding fluorescence, higher = more signal;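 note: z combines 667 nm emission intensity with signal-to-noise across three replicate slides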
# [9] = compounds binding Alexa647 anti-His antibody – biochemical, small-molecule microarray, 635 nm fluorescence, artefact control for SMM control protein annotation, primary screen (AID 1128); conditions: higher = more signal;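 note: score merges feature fluorescence with signal-to-noise for each printed compound spot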
# [10] = tested on: Human papillomavirus type 1a E7 protein (residues 1-88); assay: HPV1a E7 small-molecule binders, primary screen, biochemical, small-molecule microarray, residues 1-88, 635 nm (AID 1129); conditions: small-molecule microarray binding, fluorescence 635 nm; higher = more signal
# [11] = molecular target: Focal adhesion kinase 1 (Homo sapiens) (UniProt Q05397); assay: PTK2 protein binding on printed compound slides – biochemical, small-molecule microarray, 635/667 nm fluorescence, BSA, DTT, primary screen (AID 1130); conditions: 635 nm fluorescence, higher = more signal;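 note: composite of spot emission at 667 nm and signal to noise over triplicate slides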
# [12] = tested on: Fibrinogen (Alexa647-labelled); assay: Alexa647-fibrinogen binding to printed small molecules – biochemical, small-molecule microarray, 635/667 nm fluorescence, artefact control for SMM control-protein annotation, profiling panel (AID 1131); conditions: fibrinogen-A647 binding fluorescence, higher = more signal;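 note: z-score merges 667 nm fluorescence with per-spot signal-to-noise over triplicate slides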
# [13] = molecular target: Follistatin (Homo sapiens) (UniProt P19883); assay: FST protein binding to printed compounds – biochemical, small-molecule microarray, 635/667 nm fluorescence, primary screen (AID 1132); conditions: 635 nm fluorescence, higher = more signal
# [14] = molecular target: Fibroblast growth factor 2 (Homo sapiens) (UniProt P09038); assay: basic fibroblast growth factor binding to printed compounds – biochemical, small-molecule microarray, 635/667 nm fluorescence, primary screen (AID 1133); conditions: FGF2, fluorescence 635/667, higher = more signal
# [15] = JC-1 mitochondrial potential readout, lung cancer cells – cell-based, A549, JC-1 fluorescence, basal, 24 h, 100 nL, profiling panel (AID 1138); conditions: higher = more signal;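 note: A549 lung adenocarcinoma cells under basal conditions with no added stimulus; test concentration not given here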
# Lefty1 = Lefty1 protein binding to printed compounds – biochemical, small-molecule microarray, 635/667 nm fluorescence, primary screen (AID 1139); conditions: fluorescence 635/667, higher = more signal
# [16] = tested on: wheat germ agglutinin (Triticum aestivum), Alexa647-labelled; assay: Alexa647-WGA lectin binding to printed small molecules – biochemical, small-molecule microarray, 635/667 nm fluorescence, artefact control for SMM control-protein annotation, profiling panel (AID 1140); conditions: WGA-A647 binding, 635 nm fluorescence, higher = more signal;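 note: score merges 667 nm feature emission with signal to noise over triplicate slides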
# [17] = molecular target: Luciferin 4-monooxygenase (Photinus pyralis) (UniProt P08659); assay: inhibition of purified Photinus pyralis luciferase – biochemical, luminescence, purified enzyme, 2006 set, primary screen (AID 1141); conditions: purified firefly luciferase, SteadyGlo luminescence, 30 min; higher = more signal, called active from +8 up or from −8 down;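 note: cell-free assay with purified firefly luciferase at 100 ng per well in PBS; test concentration not given here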
# Chain of Luciferin 4-monooxygenase (Photinus pyralis) (P08659 whole entry, looked up): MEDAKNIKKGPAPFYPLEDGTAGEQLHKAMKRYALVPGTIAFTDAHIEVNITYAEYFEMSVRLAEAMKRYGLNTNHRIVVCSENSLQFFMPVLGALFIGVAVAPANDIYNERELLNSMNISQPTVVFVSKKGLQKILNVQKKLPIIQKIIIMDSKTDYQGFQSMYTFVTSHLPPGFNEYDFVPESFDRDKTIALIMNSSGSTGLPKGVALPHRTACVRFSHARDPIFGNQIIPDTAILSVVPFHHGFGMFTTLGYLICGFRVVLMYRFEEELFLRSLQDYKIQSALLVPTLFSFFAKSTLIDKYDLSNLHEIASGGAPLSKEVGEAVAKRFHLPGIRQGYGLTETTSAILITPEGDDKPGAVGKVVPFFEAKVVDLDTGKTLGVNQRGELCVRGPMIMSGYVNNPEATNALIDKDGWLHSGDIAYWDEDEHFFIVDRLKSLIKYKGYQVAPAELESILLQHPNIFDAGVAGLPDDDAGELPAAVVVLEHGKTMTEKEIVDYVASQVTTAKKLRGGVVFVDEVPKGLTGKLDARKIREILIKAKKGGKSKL
# Chain of Albumin (Bos taurus) (P02769 whole entry, looked up): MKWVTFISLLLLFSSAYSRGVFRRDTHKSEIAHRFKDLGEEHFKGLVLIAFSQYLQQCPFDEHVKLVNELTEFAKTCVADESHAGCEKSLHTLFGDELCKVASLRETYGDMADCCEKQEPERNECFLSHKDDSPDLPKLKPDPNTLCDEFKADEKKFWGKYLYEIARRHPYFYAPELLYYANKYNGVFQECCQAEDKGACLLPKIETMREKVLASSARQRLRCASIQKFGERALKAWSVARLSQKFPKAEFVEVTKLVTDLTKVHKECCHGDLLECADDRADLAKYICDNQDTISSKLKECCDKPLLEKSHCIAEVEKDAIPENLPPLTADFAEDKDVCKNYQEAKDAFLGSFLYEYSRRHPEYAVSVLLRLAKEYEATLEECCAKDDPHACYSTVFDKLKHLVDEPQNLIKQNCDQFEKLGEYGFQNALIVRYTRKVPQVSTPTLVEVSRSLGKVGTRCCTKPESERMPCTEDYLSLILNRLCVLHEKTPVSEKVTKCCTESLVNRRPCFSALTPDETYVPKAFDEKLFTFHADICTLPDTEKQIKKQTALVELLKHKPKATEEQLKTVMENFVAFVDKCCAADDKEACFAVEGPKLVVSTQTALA
# Chain of Concanavalin-A (Canavalia ensiformis) (P02866 whole entry, looked up): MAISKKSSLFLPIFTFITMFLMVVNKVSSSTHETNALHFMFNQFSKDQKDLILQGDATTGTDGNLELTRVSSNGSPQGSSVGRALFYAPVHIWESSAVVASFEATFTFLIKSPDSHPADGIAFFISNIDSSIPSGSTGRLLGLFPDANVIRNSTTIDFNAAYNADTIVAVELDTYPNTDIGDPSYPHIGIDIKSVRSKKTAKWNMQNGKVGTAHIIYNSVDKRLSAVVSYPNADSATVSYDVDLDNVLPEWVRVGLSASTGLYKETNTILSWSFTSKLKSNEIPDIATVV
# Chain of Follistatin (Homo sapiens) (P19883 whole entry, looked up): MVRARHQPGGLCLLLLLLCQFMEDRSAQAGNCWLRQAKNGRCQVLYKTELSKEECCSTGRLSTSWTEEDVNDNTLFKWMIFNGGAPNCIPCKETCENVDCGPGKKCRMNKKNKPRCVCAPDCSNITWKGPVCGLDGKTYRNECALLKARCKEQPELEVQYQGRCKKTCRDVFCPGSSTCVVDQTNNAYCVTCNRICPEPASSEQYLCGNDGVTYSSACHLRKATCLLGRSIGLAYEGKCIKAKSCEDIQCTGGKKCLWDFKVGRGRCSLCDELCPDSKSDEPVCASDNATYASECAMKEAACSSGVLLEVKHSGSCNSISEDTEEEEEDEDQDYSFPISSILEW
# Chain of Fibroblast growth factor 2 (Homo sapiens) (P09038 whole entry, looked up): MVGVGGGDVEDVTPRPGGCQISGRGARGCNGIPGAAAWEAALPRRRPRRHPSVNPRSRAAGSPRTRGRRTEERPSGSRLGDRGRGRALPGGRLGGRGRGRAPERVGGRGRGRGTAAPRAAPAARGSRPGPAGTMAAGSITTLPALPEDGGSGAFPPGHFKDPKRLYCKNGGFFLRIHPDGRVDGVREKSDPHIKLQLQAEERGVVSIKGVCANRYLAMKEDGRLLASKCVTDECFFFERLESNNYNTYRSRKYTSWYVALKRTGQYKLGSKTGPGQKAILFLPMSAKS
# Chain of Focal adhesion kinase 1 (Homo sapiens) (Q05397 whole entry, looked up): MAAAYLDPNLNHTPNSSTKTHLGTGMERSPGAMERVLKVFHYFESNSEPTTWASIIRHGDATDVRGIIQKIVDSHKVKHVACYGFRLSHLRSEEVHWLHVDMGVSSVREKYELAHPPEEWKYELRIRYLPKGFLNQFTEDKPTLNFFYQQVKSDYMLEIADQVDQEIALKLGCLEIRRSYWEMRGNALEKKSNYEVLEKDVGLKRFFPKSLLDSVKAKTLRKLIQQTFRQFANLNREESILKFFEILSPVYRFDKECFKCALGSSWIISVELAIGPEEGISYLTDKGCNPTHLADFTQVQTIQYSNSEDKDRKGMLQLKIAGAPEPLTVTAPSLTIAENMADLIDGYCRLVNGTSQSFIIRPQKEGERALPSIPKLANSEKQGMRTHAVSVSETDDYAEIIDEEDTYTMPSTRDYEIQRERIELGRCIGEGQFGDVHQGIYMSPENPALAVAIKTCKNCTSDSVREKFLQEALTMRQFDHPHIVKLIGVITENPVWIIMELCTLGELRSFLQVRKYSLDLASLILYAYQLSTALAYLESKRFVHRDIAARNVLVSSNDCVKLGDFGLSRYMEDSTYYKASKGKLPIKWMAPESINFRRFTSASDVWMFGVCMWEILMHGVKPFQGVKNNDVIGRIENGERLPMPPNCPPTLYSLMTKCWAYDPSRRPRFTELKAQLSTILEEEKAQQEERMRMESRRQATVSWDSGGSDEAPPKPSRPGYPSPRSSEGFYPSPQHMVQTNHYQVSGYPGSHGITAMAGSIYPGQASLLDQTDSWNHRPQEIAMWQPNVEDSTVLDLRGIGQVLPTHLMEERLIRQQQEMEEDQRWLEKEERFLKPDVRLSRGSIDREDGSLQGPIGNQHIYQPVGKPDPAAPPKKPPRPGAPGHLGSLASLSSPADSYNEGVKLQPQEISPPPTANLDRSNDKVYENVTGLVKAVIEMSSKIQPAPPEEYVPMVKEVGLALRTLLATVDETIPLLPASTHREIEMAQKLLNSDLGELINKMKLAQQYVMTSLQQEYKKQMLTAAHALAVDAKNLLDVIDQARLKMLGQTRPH
Structure (SMILES),composite z-score (Albumin (Bos taurus)),composite Z-score [1],composite z-score [2],composite z-score [3],composite z-score [4],composite z-score [5],composite z-score [6],composite z-score (Sam68 (KHDRBS1)),composite z-score [7],composite z-score [8],composite z-score [9],composite z-score [10],composite z-score [11],composite z-score [12],composite z-score [13],composite z-score [14],z-score [15],composite z-score (Lefty1),composite z-score [16],z-score [17]
C=CC[C@]1(C(=O)N2CCCCC2)COC(c2ccc(OCCCO)cc2)=N1,0.837,-0.216 (inactive),-0.152,-0.173,0.818,2.22,0.523,-0.48,-0.802,-1.46,-1.2,0.633,-0.0161,-0.236,-0.465,-0.453,2.27,-0.45,-1.3,-2.65 (inactive)
CC(CO)N1C(=O)[C@@H]2C3C(=O)OCCC/C=C\[C@H]3OC23C=CCN(Cc2ccccc2)C(=O)[C@@H]13 (stereo not given in full),-0.656,-0.427 (inactive),-0.189,-0.177,0.866,-0.255,-0.285,-0.164,-1.64,-2.2,-1.18,-1.47,-0.55,-1.52,-0.742,-0.426,0.935,-0.532,-1.54,-1.56 (inactive)
CC(C)C(=C=CC[C@@H](O)c1ccc(CO)o1)CCO,-0.596,1.71 (inactive),-0.0984,-0.11,0.795,0.57,-0.0333,0.541,0.107,0.349,0.635,-0.356,-0.7,0.401,0.987,1.05,1.86,0.759,0.308,-2.15 (inactive)
NCCCCCCNC(=O)[C@@H]1C[C@@H]2C(=O)N[C@@H](Cc3ccccc3)C(=O)N2[C@@H]1c1ccc(O)cc1,0.676,0.755 (inactive),0.0418,-0.112,0.65,0.68,0.915,1.06,0.283,1.12,1.94,0.434,0.332,0.63,0.898,0.312,0.613,0.104,0.931,-1.15 (inactive)
CC(C)(C)OC(=O)CC[C@@]12N=C(c3ccc(OCCCO)cc3)O[C@@H]1c1ccccc1CN(Cc1ccccc1)C2=O,-0.478,0.976 (inactive),0.0026,-0.11,0.418,1.73,-0.0961,1.31,-0.0229,1.1,2.46,1.18,1.36,0.357,1.32,1.43,1.09,0.377,0.438,-1.59 (inactive)
COc1ccc([Si](C)(C)[C@H]2[C@H](CC(=O)N(CCO)Cc3ccccc3)O[C@@]3(C(=O)N(Cc4cccc(N5C(=O)COc6ccccc65)c4)c4ccccc43)[C@@H]2C)cc1,-1.06,0.616 (inactive),0.0961,-0.118,0.462,1.69,-0.045,0.897,0.81,1.06,1.11,0.965,1.45,0.147,1.05,1.52,-0.0909,1.26,0.528,-1.8 (inactive)
CC1CC/C=C\[C@H]2OC34C=CCN(C(C)C)C(=O)[C@H]3N(C(CO)C(C)C)C(=O)[C@@H]4C2C(=O)O1 (stereo not given in full),-0.314,-0.481 (inactive),-0.15,-0.125,0.831,0.669,-0.0978,-1.57,-1.36,-2.39,-1.64,-2,1,-1.9,-0.459,-0.294,1.01,-1.02,-2.12,-1.3 (inactive)
CCCCC(=C=CC[C@H](O)c1cccc(OCCO)c1)CCO,0.15,-0.434 (inactive),-0.0699,-0.162,0.681,0.24,0.133,-0.319,-0.361,-0.245,0.0233,-0.282,0.44,-0.644,0.455,0.287,1.97,-0.103,-0.602,-0.835 (inactive)
O=C1O[C@@H](c2ccccc2)[C@@H](c2ccccc2)N2[C@@H](c3ccc(OCCO)cc3)[C@]3(C(=O)Nc4ccc(C#CC5(O)CCCCCC5)cc43)[C@@H](C(=O)NC[C@H](O)c3ccccc3)[C@H]12,0.879,-0.363 (inactive),0.158,0.0278,0.695,1.56,2.16,1.32,0.127,1.17,2.14,1.08,0.745,0.407,1.23,0.505,-0.482,0.783,1.09,-1.77 (inactive)
CCCCC(=C=CC[C@@H](O)c1ccc(OCCO)cc1)C[C@@H](O)c1cc(Cl)cc(Cl)c1O,0.645,0.0371 (inactive),0.151,-0.048,0.674,0.886,0.673,0.661,-0.101,0.486,0.155,0.597,0.507,0.556,0.63,0.594,1.28,0.255,1.21,-3.02 (inactive)
COc1ccc(C#Cc2ccc3c(c2)[C@]2(C(=O)N3)[C@H](c3ccc(O)cc3)N3[C@H](c4ccccc4)[C@H](c4ccccc4)OC(=O)[C@H]3[C@@H]2C(=O)N2CCN(c3ncccn3)CC2)cc1,0.888,4.41 (inactive),0.116,0.0557,0.462,0.868,0.97,1.31,-0.176,1.08,1.2,0.885,1.71,0.763,0.722,0.143,-0.308,-0.151,0.929,-1.27 (inactive)
COC(=O)C(CC#Cc1ccc2c(c1)[C@]1(C(=O)N2)[C@H](C(N)=O)[C@H]2C(=O)O[C@H](c3ccccc3)[C@H](c3ccccc3)N2[C@@H]1c1ccc(O)cc1)C(=O)OC,0.201,0.0742 (inactive),0.122,0.0286,0.803,1.15,0.478,-0.942,-1.33,-1.92,0.62,-0.328,0.418,-1.59,-0.919,-0.292,-1.07,-0.861,-0.3,-1.43 (inactive)
COCCOC(=O)N1C(=O)[C@@]2(c3cc(C#CC4(O)CCCCCC4)ccc31)[C@H](c1ccccc1OCCO)N1[C@H](c3ccccc3)[C@H](c3ccccc3)OC(=O)[C@H]1[C@@H]2C(=O)Nc1nc2ccccc2s1,0.655,-0.344 (inactive),-0.0942,-0.0843,0.53,1.16,0.417,1.16,0.478,1.18,1.84,1.21,0.862,0.805,1.39,1.16,-1.56,1.5,1.14,-2.53 (inactive)
CC(C)(C)OC(=O)CC[C@]1(C(=O)NCc2ccccc2)COC(c2ccc(OCCCO)cc2)=N1,0.875,0.603 (inactive),0.0128,0.0377,0.673,2.41,1.49,1.25,-1.45,0.255,-0.518,1.25,0.444,0.694,-0.0444,-1.04,0.695,-0.986,1.33,-0.714 (inactive)
C=CC[C@@H](OC(=O)Nc1ccc(SC)cc1)c1ccc(OCCO)cc1,-0.733,0.667 (inactive),-0.267,-0.179,0.758,1.99,0.105,0.655,-2.01,-0.264,2.42,-0.0392,-0.783,-1.58,-1.15,-0.991,0.844,-0.763,-0.666,-3.91 (inactive)
CCCCCN1CC=CC23O[C@@H]4/C=C\CCC(C)OC(=O)C4[C@H]2C(=O)N(CCCO)[C@@H]3C1=O (stereo not given in full),-1.27,0.58 (inactive),-0.357,-0.161,0.97,0.1,1.62,-0.237,-1.15,-0.521,-1.7,-0.719,-0.249,-1.63,-1.3,-0.965,0.684,-1.2,-1.08,-0.637 (inactive)
CCOC(=O)C[C@H]1[C@H](OC(=O)Cc2ccc3c(c2)OCO3)[C@@H](NC(=O)c2ccc3ccccc3c2)c2cc(OCCCO)ccc2N1C(=O)c1ccc2ccccc2n1,0.661,-0.102 (inactive),0.0349,-0.0523,0.371,0.77,0.562,0.826,-0.318,0.356,0.0303,0.731,-0.339,0.774,0.197,0.334,2.55,0.37,1.06,-1.25 (inactive)

# From PubChem BioAssay
